Shown are actives, neighbours in structure and some others; about 1.3% of the full set was active somewhere.
Efflux pump mplx = antifungal efflux pump inhibition, Nile Red retention. S. cerevisiae Candida pump triplex. inhibition, % at 10 µM. actives 0.44% (n = 330,000);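 active means plate passing quality check with inhibition over a set limit, or well fluorescence over plate mean plus 4 SD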;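 further: Nile Red retained in pooled yeast measured as flow cytometry median fluorescence; 0% = buffer negative control and 100% = Enniatin B positive control; higher means more Nile Red kept so more efflux inhibition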
RPL19A TOR yeast = modulators of TOR pathway RPL19A-GFP in S. cerevisiae; S. cerevisiae RPL19A-GFP strain, flow cytometry, 3 h; active compounds read low; percent response vs DMSO, % at 10 µM; actives 0.3% (n = 330,000);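 active means percent response vs DMSO below 50%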;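 further: median channel GFP fluorescence of the barcoded RPL19A-GFP strain; ratio of sample median GFP to plate DMSO average so 100% = DMSO; lower means less RPL19A-GFP as with rapamycin TOR inhibition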
AGP1-GFP MLPCN = alters AGP1-GFP fluorescence in TOR pathway yeast screen; S. cerevisiae AGP1-GFP multiplex flow cytometry, 3 h; GFP as percent of DMSO wells; GFP response vs DMSO, % at 10 µM; actives 0.02% (n = 320,000); AID 2066;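 active means GFP response relative to DMSO above a set limit, near screen average plus 3 SD, cut at about 150% in these data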;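 further: median GFP channel fluorescence of the gated AGP1 strain per well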
MEP2-GFP yeast = alters MEP2-GFP fluorescence in TOR pathway yeast screen; S. cerevisiae MEP2-GFP strain, flow cytometry GFP, 3 h; 100% = DMSO control level; actives 0.51% (n = 330,000); GFP response vs DMSO, % at 10 µM;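 active means GFP response versus DMSO above a set limit, roughly screen mean plus 3 SD, cut at about 180% in these data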;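 further: median GFP fluorescence of the barcode-gated MEP2-GFP cells per well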
CIT2-GFP yeast = yeast TOR pathway CIT2-GFP modulation | actives 0.065% (n = 320,000) | S. cerevisiae CIT2-GFP strain, flow cytometry, 3 h; 100 means same as DMSO wells | GFP response vs DMSO, % at 10 µM;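 active means GFP response relative to DMSO above a set limit, near the screen mean plus 3 SD, cut at about 150% in these data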;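 further: ratio of well median GFP fluorescence to mean of DMSO wells on the plate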
LAP4 TOR yeast = yeast TOR pathway LAP4-GFP modulation; GFP response vs DMSO, % at 10 µM; actives 0.34% (n = 320,000); S. cerevisiae LAP4-GFP multiplex, flow cytometry GFP, 3 h; median GFP as percent of DMSO wells;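 active means GFP response vs DMSO above a set limit, about the screen mean plus 3 SD, cut at about 150% in these data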
LAP4 cherry2 = second confirmation of modulators of TOR reporter LAP4-GFP in yeast. actives 20% (n = 590). AID 2621. shares compounds with LAP4 TOR yeast. GFP response vs DMSO, % at 10 µM. S. cerevisiae LAP4-GFP strain, flow cytometry GFP, 3 h;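 active means GFP signal as percent of the solvent control above about 150%, meaning raised reporter expression, limit read from the data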;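 further: ratio of well median GFP fluorescence to plate DMSO mean so 100% = DMSO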
MEP2-GFP pick2 = yeast MEP2-GFP modulation, second cherry pick; actives 10% (n = 590); S. cerevisiae MEP2-GFP strain, flow cytometry GFP, 3 h; shares compounds with LAP4 TOR yeast; GFP response vs DMSO, % at 10 µM;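 active means GFP signal above 150% of the solvent control wells, that is a rise of more than half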;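 further: median channel GFP fluorescence of all gated yeast cells per well; ratio of median GFP to plate DMSO average so 100% = DMSO level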
RPL19A GFP CP2 = reconfirmed modulator of RPL19A-GFP TOR reporter in yeast. S. cerevisiae RPL19A-GFP strain, flow cytometry GFP, 3 h; active compounds read low; 100% means same as DMSO wells. shares compounds with LAP4 TOR yeast. GFP response vs DMSO, % at 10 µM. actives 3% (n = 590);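 active means under 65% GFP response relative to DMSO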;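 further: median GFP channel fluorescence per well over the all cells gate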
CIT2 GFP CP2 = yeast CIT2-GFP TOR reporter modulation, second cherry pick | shares compounds with LAP4 TOR yeast | S. cerevisiae CIT2-GFP strain, flow cytometry GFP, 3 h; DMSO control wells read 100% | GFP response vs DMSO, % at 10 µM | actives 8% (n = 590) | AID 2624;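 active means GFP response vs DMSO above about 150%, limit read from the data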;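 further: median green fluorescence per well over all gated yeast cells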
AGP1-GFP pick2 = yeast AGP1-GFP TOR reporter modulation, second cherry pick; 590 tested, under 10 active; percent response vs DMSO, % at 10 µM; shares compounds with LAP4 TOR yeast; S. cerevisiae AGP1-GFP strain, flow cytometry GFP, 3 h; AID 2643;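 active means over 150 percent of DMSO response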;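 further: median GFP channel fluorescence over all cells without mother daughter split; sample median GFP divided by mean DMSO control so 100% equals DMSO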
s288c autofluor = yeast s288c autofluorescence artifact, counter-screen | shares compounds with LAP4 TOR yeast | S. cerevisiae s288c, 520 nm autofluorescence, flow cytometry, 3 h; active compounds read high; zero means same as solvent-only cells | fluorescence change (kMESF span) at 33 µM | 610 tested, under 10 active;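 active means fluorescence span over the dose series, or activity score, above about 33, limit read from the data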
Yeast autofl DR = yeast s288c autofluorescence artifact in dose response. 110 tested, under 10 active. S. cerevisiae s288c parental, compound autofluorescence, flow cytometry, 3 h. shares compounds with LAP4 TOR yeast. fluorescence change (span) at 33 µM;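 active means fluorescence change span, or the activity score built from it, above 25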
TORC1 bypass = stops wildtype yeast growth while TORC1 bypass cells still grow. 120 tested, under 10 active. AID 504456. growth rating (0-3) at 30 µM. S. cerevisiae BY4741 spot growth rating, 48-72 h; active compounds read low. shares compounds with LAP4 TOR yeast;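 active means growth rating at most 1 for wild type yeast while the TORC1 bypass strain still grows fully, rated 3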
* hit, by the source's call; . = no result shown.

SMILES | Efflux pump mplx | RPL19A TOR yeast | AGP1-GFP MLPCN | MEP2-GFP yeast | CIT2-GFP yeast | LAP4 TOR yeast | LAP4 cherry2 | MEP2-GFP pick2 | RPL19A GFP CP2 | CIT2 GFP CP2 | AGP1-GFP pick2 | s288c autofluor | others
O=C1NC(=O)N(c2cccc(Cl)c2)C(=O)/C1=C\c1ccc(Sc2nc3ccccc3[nH]2)o1 | 0 | 98 | 100 | 98 | 106 | 83 | . | . | . | . | . | .
C=CCN1C(=O)/C(=C/c2cccs2)C(=O)NC1=S | 0 | 79 | 72 | 81 | 49 | 204* | 112 | 136 | 68 | 69 | 61 | -1.1
CCOC(=O)C1CCN(/C=C2/C(=O)NC(=S)N(c3ccccc3F)C2=O)CC1 | 0 | 109 | 102 | 103 | 104 | 91 | . | . | . | . | . | .
CN(C)C(=O)Oc1ccnc2cc(Cl)ccc12 | 0 | 95 | 105 | 97 | 94 | 101 | 99 | 95 | 100 | 105 | 100 | 0.1
O=C(NC1CCCCC1)N1C[C@H]2C[C@@H](C1)c1cccc(=O)n1C2 | 0 | 108 | 105 | 106 | 106 | 94 | . | . | . | . | . | .
CCC(=NC1CC1)c1c(O)n(-c2ccc(OC)cc2)c(=O)[nH]c1=O | 0 | 105 | 105 | 107 | 107 | 103 | . | . | . | . | . | .
COc1ccc(-n2c(/C=C/c3ccc(O)c(OC)c3)nc3ccccc3c2=O)cc1 | 0 | 103 | 98 | 110 | 96 | 103 | . | . | . | . | . | .
O=C(O)c1cc[c]([Hg][Cl])cc1 | 0 | 62 | 90 | 129 | 115 | 255* | 190* | 193* | 81 | 100 | 73 | 0.81
COc1cc(/C=C/[N+](=O)[O-])ccc1O | 0 | 88 | 80 | 86 | 77 | 245* | 191* | 131 | 93 | 132 | 120 | 0.2
Cc1ccc(/C=C2\C(=O)NC(=S)N(c3ccccc3F)C2=O)s1 | 0 | 56 | 62 | 91 | 60 | 83 | 111 | 126 | 65* | 69 | 68 | -0.81
COC(=O)C1=C(c2cccc(Cl)c2)C[C@@H]2CC[C@H]1N2C(=O)NCC1CC1 | 0 | 97 | 100 | 106 | 99 | 101 | . | . | . | . | . | .
CCN(CC)CCC(=O)O[C@H]1CC[C@]2(C)C3CC[C@@]4(C)C(CC[C@]4(C)O)C3CC[C@H]2C1 (some centres undefined) | 0 | 81 | 112 | 92 | 90 | 177* | 100 | 103 | 101 | 100 | 96 | .
O=C1NC(=O)N(CCC2=CCCCC2)C(=O)/C1=C\c1cccs1 | 0 | 94 | 83 | 85 | 76 | 123 | . | . | . | . | . | .
C[C@@H]1C[C@@H]([C@H](O)CC2CC(=O)NC(=O)C2)C(=O)[C@@H](C)C1 | 0 | 49* | 41 | 96 | 50 | 89 | 126 | 157* | 75 | 93 | 73 | 0.7 | Yeast autofl DR=0.41;TORC1 bypass=0
CN(C)C(=O)Oc1ccc(Cl)c2cccnc12 | 0 | 89 | . | 94 | 96 | 101 | . | . | . | . | . | .
COC(=O)C1=C(c2ccc(F)cc2OCc2ccccc2)C[C@@H]2CC[C@H]1N2C(=O)NCCOc1ccc(OC)cc1 | 0 | 105 | 109 | 101 | 117 | 114 | . | . | . | . | . | .
CCC(=NCCCN(C)C)c1c(O)n(-c2ccc(OC)cc2)c(=O)[nH]c1=O | 0 | 82 | 108 | 100 | 92 | 156* | 100 | 107 | 101 | 100 | 99 | .
COc1ccc(-n2c(C)nc3ccccc3c2=O)c([N+](=O)[O-])c1 | 0 | 99 | 101 | 105 | 98 | 98 | . | . | . | . | . | .
O=C1NC(=O)N(CCc2ccc(F)cc2)C(=O)/C1=C/c1cccs1 | 0 | 88 | 86 | 100 | 73 | 172* | . | . | . | . | . | 0
O=C1NC(=O)N(Cc2ccco2)C(=O)/C1=C/c1ccc(-c2cccc([N+](=O)[O-])c2)o1 | 0 | 100 | 73 | 84 | 77 | 169* | . | . | . | . | . | 0.71
Cc1ccc(/C=C2\C(=O)NC(=S)N(c3ccc(F)cc3)C2=O)s1 | 0 | 81 | 81 | 96 | 66 | 237* | 199* | 120 | 92 | 115 | 98 | -0.2
O=C1NC(=S)NC(=O)C1=Cc1ccc2c(c1)CCN2CCCCl | 0 | 95 | 81 | 88 | 75 | 245* | . | . | . | . | . | 1.8
CCCCCn1c(=O)c(C(=O)Nc2nc3ccccc3[nH]2)c(O)c2ccccc21 | 0 | 98 | 103 | 98 | 89 | 111 | 98 | 97 | 100 | 104 | 97 | 0.1
COc1ccc(N2C(=O)/C(=C/c3cccs3)C(=O)NC2=S)cc1 | 0 | 63 | 69 | 76 | 84 | 90 | 112 | 128 | 63* | 72 | 64 | -0.5
CCCCCCn1c(O)c(/C=N/N2CCCCCC2)c(=O)[nH]c1=O | 0 | 101 | 110 | 98 | 101 | 108 | . | . | . | . | . | .
CC(C)(C)C(=O)Cn1c(NCCCl)nc2ccccc21 | 0 | 91 | 86 | 92 | 88 | 86 | . | . | . | . | . | .
O=C1NC(=O)N(c2ccccc2)C(=O)/C1=C/c1ccc(Sc2ccccc2)o1 | 0 | 78 | 73 | 88 | 75 | 170* | . | . | . | . | . | 0.91
COc1ccc(-n2nc(C(=O)NCC(=O)N3CCC4(CC3)OCCO4)c3ccccc3c2=O)cc1Cl | 0 | 96 | 97 | 98 | 99 | 95 | . | . | . | . | . | .

From PubChem BioAssay
